{"source": "ChEMBL document CHEMBL3433997", "about": "“St. Jude Leishmania screening dataset” (2016)", "data": [{"biological_target": "Solute carrier family 2, facilitated glucose transporter member 1 (Homo sapiens) (UniProt P11166)", "sequence (P11166 whole entry)": "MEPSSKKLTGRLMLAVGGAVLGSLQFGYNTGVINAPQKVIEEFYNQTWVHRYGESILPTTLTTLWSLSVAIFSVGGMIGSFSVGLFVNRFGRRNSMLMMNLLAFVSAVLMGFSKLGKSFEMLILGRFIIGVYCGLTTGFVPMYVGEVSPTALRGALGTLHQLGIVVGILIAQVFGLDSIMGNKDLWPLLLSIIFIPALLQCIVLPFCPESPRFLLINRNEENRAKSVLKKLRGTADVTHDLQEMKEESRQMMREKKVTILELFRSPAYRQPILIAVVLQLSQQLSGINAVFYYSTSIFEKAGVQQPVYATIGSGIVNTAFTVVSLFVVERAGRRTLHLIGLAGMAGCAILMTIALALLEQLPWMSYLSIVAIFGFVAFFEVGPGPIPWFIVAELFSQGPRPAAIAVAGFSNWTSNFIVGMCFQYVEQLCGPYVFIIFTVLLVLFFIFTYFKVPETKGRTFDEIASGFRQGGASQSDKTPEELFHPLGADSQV", "experiment": "ST_JUDE_LEISH: Cytotoxicity at 2uM final concentration against transgenic Leishmania Mexicana promastigotes LmGLUT1 that are glucose transport deficient and complemented with the human glucose transporter GLUT1. Activity is measured by DNA content using SYBR green in vitro", "assay_type": "functional", "units": {"inhibition": "%"}, "values": [{"compound": "O=C(Nc1cccc(-c2cccc(-c3nc4cc(C(F)(F)F)ccc4[nH]3)c2)c1)c1ccncc1", "inhibition": 5.04}, {"compound": "CC(C)CCCC(C)(C)NC[C@@H](O)[C@H](Cc1ccccc1)NC(=O)c1cc(NC(C)C)cc(N2CCCCS2(=O)=O)c1", "inhibition": -0.83}, {"compound": "O=S(=O)(c1ccc(OCc2ccc(Cl)cc2)cc1)c1cc2c(c(-c3ccc(F)cc3)c1)CCN(CC1CC1)CC2", "inhibition": 2.2}, {"compound": "CC(C)(C)c1ccc(OCC(=O)NC2CCN(c3ccnc4cc(Cl)ccc34)C2)cc1", "note": "(stereo not given)", "inhibition": 0.64}, {"compound": "Cc1ccc(O)cc1Nc1ccnc2cc(-c3csc(CN4CCN(C)CC4)n3)ccc12", "inhibition": 8.26}, {"compound": "CC(C)CCN(Cc1cncn1Cc1cccc(C(F)(F)F)c1)C(=O)c1cncc(-c2ccccc2)c1", "inhibition": 3.6}, {"compound": "CC(=NNC(S)=NC(C)(C)C)c1ccccn1", "inhibition": 65.9}, {"compound": "CCN(CC)CCCn1c(N)c(-c2nc3ccccc3[nH]2)c2nc(C#N)c(C#N)nc21", "inhibition": 7.13}, {"compound": "O=C(Nc1ccc(-c2nc3ccccc3[nH]2)cc1)c1cccc(S(=O)(=O)N2CCOCC2)c1", "inhibition": 4.9}, {"compound": "Cc1cc(Nc2ccccc2)nc(Nc2ccccc2C)n1", "inhibition": 5.24}, {"compound": "CSCCCN1CCC(O)(c2ccc3oc(C(=O)Nc4ccc5sc(C)nc5c4)cc3c2)CC1", "inhibition": 23.3}, {"compound": "COc1ccc(CCn2c(=N)c(C(=O)NCc3ccc(C)cc3)cc3c(=O)n4ccccc4nc32)cc1", "inhibition": 3.94}, {"compound": "OCC1CCCCN1Cc1cccc(-c2cccc(-c3nc4ccccc4[nH]3)c2)c1", "note": "(stereo not given)", "inhibition": 6.6}, {"compound": "Cc1cccc(Nc2nccc(NCC(O)c3cccc(C(F)(F)F)c3)n2)c1", "note": "(stereo not given)", "inhibition": 7.67}, {"compound": "CC[C@@H]([C@@H](Cc1cc2ccccc2s1)C(=O)N[C@@H](CCCCNC(=O)OCc1ccccc1)C(=O)Nc1ccccn1)N(O)C=O", "inhibition": 5.52}]}]}
